According to PubChem BioAssay (NCI):
About 79,000 compounds went through this panel and 15% of them were active in at least one assay; those are over-represented in the sample as a whole. Values without a mark were called inactive. Activity calls are given as the source filed them. No stated cut-off is given here; in the data, active means growth inhibition above about 70%; inactive means the rest.

Experiments:
[1] = NCI Yeast Anticancer Drug Screen. Data for the rad50 strain (AID 155);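 further: 0% = growth of vehicle-only cultures of the same strain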; details: S. cerevisiae rad50 strain growth inhibition, active compounds read high
Outline: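 Vehicle-treated cultures provide the reference for the growth inhibition reported for compound-exposed, repair-deficient yeast.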

[2] = NCI Yeast Anticancer Drug Screen. Data for the mec2-1 strain (AID 157); details: S. cerevisiae mec2-1 strain, active compounds read high
Outline: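 Readout is yeast growth inhibition, normalised to vehicle-treated controls, in the mec2-1 strain exposed to compound.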

[3] = NCI Yeast Anticancer Drug Screen. Data for the sgs1 mgt1 strain (AID 161);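 further: 0% = growth of cultures given vehicle only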; details: S. cerevisiae sgs1 mgt1 strain, active compounds read high
Outline: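 Yeast cells carrying a defined DNA-repair defect were exposed to test compounds. Growth inhibition was measured relative to vehicle-treated controls.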

[4] = NCI Yeast Anticancer Drug Screen. Data for the cln2 rad14 strain (AID 165);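 further: 0% = growth equal to vehicle treated cultures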; details: S. cerevisiae cln2 rad14 strain, active compounds read high
Outline: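 Relative to vehicle controls, growth inhibition of compound-treated cln2 rad14 yeast was recorded.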

[5] = NCI Yeast Anticancer Drug Screen. Data for the bub3 strain (AID 167); details: S. cerevisiae bub3 mutant strain, active compounds read high
Outline: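 Mutant yeast screening strain plus compound; vehicle-treated cultures serve as the 0% inhibition reference.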

[6] = NCI Yeast Anticancer Drug Screen. Data for the mlh1 rad18 strain (AID 175); details: S. cerevisiae mlh1 rad18 strain growth inhibition, active compounds read high
Outline: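 Test agents were incubated with a yeast strain of defined genotype (DNA damage repair defect). Inhibition of growth was derived by comparison with vehicle-exposed cultures.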

[7] = at 5.0 µM (retest, dose inferred, filed as 0.5)
[8] = at 50.0 µM (retest, dose inferred, filed as 5.0)

Compound	growth inhibition [1, 7] [%]	growth inhibition [1, 8]	growth inhibition ([1]; at 50.0 µM)	growth inhibition [2, 7]	growth inhibition [2, 8]	growth inhibition ([2]; at 50.0 µM)	growth inhibition [3, 7]	growth inhibition [3, 8]	growth inhibition ([3]; at 50.0 µM)	growth inhibition [4, 7] [%]	growth inhibition [4, 8]	growth inhibition ([4]; at 50.0 µM)	growth inhibition [5, 7] [%]	growth inhibition [5, 8]	growth inhibition ([5]; at 50.0 µM)	growth inhibition [6, 7]	growth inhibition [6, 8]	growth inhibition ([6]; at 50.0 µM)
O=C1CSC(c2ccc([N+](=O)[O-])cc2)N1c1ccc(-c2ccc(-n3c(-c4ccccc4)nc4ccccc4c3=O)cc2)cc1 (configuration not stated)	-1	91% (active)	85.2% (active)	13%	79% (active)	84.4% (active)	14%	93% (active)	94% (active)	31	75% (active)	72.5% (active)	-14	95% (active)	95.2% (active)	19%	96% (active)	94.8% (active)
CC1(C)OC2C(COC(c3ccccc3)(c3ccccc3)c3ccccc3)OC(n3ccc(=O)[nH]c3=O)C2O1 (configuration not stated)	57	92% (active)	75.9% (active)	35%	96% (active)	53.6%	43%	56%	75.3% (active)	28	75% (active)	52.1%	42	94% (active)	72.6% (active)	52%	95% (active)	70.5% (active)
Cc1ccc(C(CN(C)C)C(=O)c2ccccc2)cc1C (configuration not stated)	-4	97% (active)	4.8%	-2%	97% (active)	3.35%	-4%	93% (active)	36.3%	-3	42%	-23.6%	-2	97% (active)	69.4%	-6%	98% (active)	27.4%
CCCCCC/C=C/C#CCCCCCCCC(=O)O	30	15%	5.5%	21%	11%	9.2%	33%	37%	14%	17	16%	11.8%	19	3%	17.3%	57%	44%	-88.8%
CN(C)c1ccccc1CN1CCCN(Cc2ccccc2N(C)C)C1	-4	7%	69.8%	8%	26%	50%	1%	35%	75.2% (active)	0	2%	4.45%	2	6%	1.5%	18%	35%	63.3%
O=c1[nH]c2ccccc2c(O)c1/C=N/C(=S)NCCc1ccccc1	26	28%	-41.5%	25%	22%	-21.8%	28%	29%	5.4%	21	11%	9.6%	30	20%	4.65%	28%	22%	7.5%
O=c1[nH]cc(F)c(=O)n1C1CCCCO1 (configuration not stated)	30	41%	46%	16%	34%	49.5%	46%	72% (active)	71% (active)	46	49%	12.2%	42	59%	34.5%	23%	35%	6.85%
Nc1cc(Cl)c2c(c1)Cc1ccccc1-2	3	96% (active)	76.8% (active)	2%	95% (active)	9.45%	7%	96% (active)	84.8% (active)	-7	94% (active)	-22.4%	-6	94% (active)	70.8% (active)	0%	94% (active)	86.8% (active)
CCCCCC(/C=N/Nc1nc(C)cc(=O)[nH]1)=C\c1ccccc1	9	45%	31.3%	-1%	50%	30.8%	3%	81% (active)	29.9%	3	39%	44.1%	-1	83% (active)	53%	-8%	37%	70.5% (active)
COC(=O)c1ccc(CCc2cc(O)ccc2O)cc1	58	99% (active)	98.8% (active)	74% (active)	100% (active)	98.5% (active)	70% (active)	99% (active)	98% (active)	27	99% (active)	88.8% (active)	52	99% (active)	98.5% (active)	88% (active)	99% (active)	98.8% (active)
O=C1C(c2ccc(Br)cc2)=[N+]([O-])c2ccccc21	9	94% (active)	93.5% (active)	12%	84% (active)	87.3% (active)	10%	94% (active)	93.8% (active)	-4	47%	85.5% (active)	19	94% (active)	96.4% (active)	11%	91% (active)	95.8% (active)
O=[N+]([O-])c1cc(Cl)cc(C(c2cc(Cl)cc([N+](=O)[O-])c2O)C(Cl)(Cl)Cl)c1O	52	94% (active)	97.7% (active)	50%	98% (active)	98.4% (active)	38%	92% (active)	98.1% (active)	36	96% (active)	97% (active)	33	96% (active)	97.2% (active)	66%	96% (active)	98.3% (active)
CCCCCCC(Sc1n[nH]c(=O)[nH]c1=O)C(=O)OCC (configuration not stated)	3	76% (active)	61.5%	-1%	80% (active)	52.9%	1%	88% (active)	77.6% (active)	3	83% (active)	52%	2	77% (active)	43.5%	-2%	89% (active)	61.1%
COc1ccc2c3c(ccc2c1)NC(C(=O)O)CC3 (configuration not stated)	0	82% (active)	60.5%	-11%	56%	-15.8%	-2%	83% (active)	36%	-17	41%	21.3%	-6	82% (active)	52%	3%	87% (active)	61.1%
CCN(CC)CCCC(=O)Nc1cc(OC)cc2cccnc12	2	0%	3.65%	15%	-3%	6.3%	8%	1%	-4.7%	1	-1%	-2.55%	1	-3%	-1.85%	2%	-1%	13.4%
COc1ccc2nc(N/N=C/c3ccccn3)cc(C)c2c1	10	56%	98.7% (active)	-3%	62%	98.1% (active)	0%	57%	99.2% (active)	3	40%	96.5% (active)	4	58%	98.3% (active)	19%	75% (active)	99% (active)
c1ccc2c(c1)ccc1ncccc12	8	70% (active)	81.8% (active)	3%	23%	3.15%	0%	38%	47.6%	2	10%	-12.2%	6	62%	46.9%	6%	43%	64.8%
COc1cccc(C2c3cc4c(cc3OC(N3CCCC3)C2C)OCO4)c1 (configuration not stated)	-16	74% (active)	85.2% (active)	-34%	82% (active)	82% (active)	-27%	54%	77.8% (active)	-15	67%	76.3% (active)	-30	88% (active)	85% (active)	-32%	72% (active)	80.1% (active)
C/C(CC(O)(C(F)(F)F)C(F)(F)F)=N/Nc1ccc([N+](=O)[O-])cc1[N+](=O)[O-]	16	99% (active)	99.2% (active)	-11%	99% (active)	99.5% (active)	-2%	99% (active)	99.5% (active)	13	99% (active)	99.3% (active)	-10	100% (active)	99.5% (active)	12%	99% (active)	99.3% (active)
